Reference: the supplement of paper PMC3334620
In all, about 33,000 sequences were measured (“E-score (-0.5 to 0.5)”: median about -0.012, highest 2% from about 0.29 on). For the sample, the highest values were picked, then their nearest neighbours and some sequences at random.

Target: T1, Ybr033w (UniProt P38073)
T1 sequence: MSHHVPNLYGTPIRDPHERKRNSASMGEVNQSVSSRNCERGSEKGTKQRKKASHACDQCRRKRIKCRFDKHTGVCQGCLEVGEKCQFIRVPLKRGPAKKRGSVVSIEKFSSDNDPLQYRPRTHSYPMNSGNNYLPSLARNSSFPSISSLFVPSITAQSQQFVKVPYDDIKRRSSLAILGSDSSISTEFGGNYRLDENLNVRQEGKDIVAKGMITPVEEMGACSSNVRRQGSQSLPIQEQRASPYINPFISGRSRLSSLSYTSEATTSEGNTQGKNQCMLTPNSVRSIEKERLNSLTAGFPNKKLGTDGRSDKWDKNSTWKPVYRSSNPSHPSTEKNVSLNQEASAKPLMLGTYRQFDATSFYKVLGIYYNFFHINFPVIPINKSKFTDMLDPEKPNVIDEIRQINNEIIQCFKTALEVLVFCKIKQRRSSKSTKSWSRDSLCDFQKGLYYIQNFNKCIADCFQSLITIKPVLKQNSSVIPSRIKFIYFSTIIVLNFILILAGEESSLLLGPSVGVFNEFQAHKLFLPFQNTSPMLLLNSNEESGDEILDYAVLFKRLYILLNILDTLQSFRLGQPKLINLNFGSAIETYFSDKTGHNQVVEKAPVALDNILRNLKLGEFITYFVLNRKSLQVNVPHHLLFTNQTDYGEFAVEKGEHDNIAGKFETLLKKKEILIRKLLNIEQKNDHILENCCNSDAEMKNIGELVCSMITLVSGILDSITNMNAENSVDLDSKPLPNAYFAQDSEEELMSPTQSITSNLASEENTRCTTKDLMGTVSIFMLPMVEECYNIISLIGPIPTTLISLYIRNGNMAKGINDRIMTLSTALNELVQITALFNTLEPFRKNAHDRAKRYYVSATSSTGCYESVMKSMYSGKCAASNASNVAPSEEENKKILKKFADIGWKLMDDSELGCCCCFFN
Assay: PBM E-score (8-mer binding enrichment) (E-score (-0.5 to 0.5)); higher = stronger / more preferred TF binding
Settings: protein concentration: 200 nM; construct: GST-full length
Method: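 Universal 'all 10-mer' protein binding microarrays (Agilent AMADID 015681) probed with GST-tagged S. cerevisiae TFs (full-length or DBD) made by in vitro transcription/translation (PURExpress), about 100-200 nM. Bound TF was detected with fluorescent anti-GST. Each ungapped 8-mer (which stands for itself and its reverse complement) is scored by the PBM enrichment score (E-score), a modified Wilcoxon-Mann-Whitney statistic from -0.5 to +0.5, computed with the Universal PBM Analysis Suite. Scale: above 0.35 generally sequence-specific binding.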

Row | Sequence | PBM E-score
1 | ACATGTTG | 0.244
2 | GAAAAATC | 0.381
3 | CTAGTAAA | 0.242
4 | GCATTAAA | 0.147
5 | AGAAATAT | 0.299
6 | CATTTCAA | 0.242
7 | GTTTAATA | 0.264
8 | AAAAATAC | 0.304
9 | AAAAGACA | 0.292
10 | ACCAGTAT | -0.104
11 | AATTGTTA | 0.314
12 | CAGTGATA | 0.0511
13 | GCGGGGAC | -0.22
14 | CTTCATTA | 0.291
15 | CTTTTTCC | 0.361
16 | GTGATAAA | 0.102
17 | TAAACTTA | 0.166
18 | ATATAAAC | 0.142
19 | ATGGGATC | -0.0796
20 | TTATATAA | 0.411
21 | GTCATTAA | 0.203
22 | TAAATAAA | 0.301
23 | ATATCTTG | 0.288
24 | ATCGAAAT | 0.119
25 | CGCCAGAA | 0.043

Row | Sequence | PBM E-score
26 | CAAGGTGA | -0.103
27 | CGTTAAAA | -0.0301
28 | ATTTCCTA | 0.101
29 | GGTATTTA | 0.125
30 | AGAATAAT | 0.163
31 | ATTCTCCG | 0.305
32 | TCTCGACA | 0.0966
33 | ATCTACTA | 0.324
34 | AATACTCG | 0.22
35 | GAATAAAA | 0.207
36 | TGCTACAA | 0.161
37 | ATTCATCA | 0.171
38 | ATATTCCC | 0.329
39 | ACGACCAT | -0.108
40 | GTTAATAA | 0.329
41 | GTTCGAGA | -0.0752
42 | CCTCCAGG | -0.322
43 | GTGGTAGA | -0.158
44 | GTTTTATA | 0.0686
45 | ATTCCGAC | 0.157
46 | AAGATAAC | 0.0702
47 | AATTACTA | 0.234
48 | AGTAGCAC | -0.0755
49 | GCAAAGTA | 0.113
50 | GTAAAATA | 0.269

Row | Sequence | PBM E-score
51 | ATATTTAG | 0.321
52 | AGTCGACT | 0.204
53 | GCTGCAGA | -0.101
54 | ATTATACA | 0.222
55 | AATCCATC | 0.14
56 | AAAGTGAA | 0.164
57 | AAATTAAG | 0.144
58 | ATAAATTC | 0.308
59 | ACCACGAG | 0.0793
60 | GCGATACC | -0.236
61 | AGAATAAG | 0.14
62 | AGTATATA | 0.389
63 | ACCATCGG | -0.118
64 | AAATGATG | 0.248
65 | AGTTGGAC | -0.0273
66 | GTTGGCGA | -0.0105
67 | AATATTTC | 0.34
68 | AATATTCG | 0.161
69 | AGTGCTAC | -0.0555
70 | AACTTGAT | 0.333
71 | TCTATTAA | 0.292
72 | AATATTGG | 0.047
73 | GAAAAAAA | 0.37
74 | ACATAATC | 0.205
75 | TCAATTAA | 0.252

Row | Sequence | PBM E-score
76 | ATGTTCAG | -0.137
77 | CAGGCAAC | -0.0967
78 | GGATAAAC | 0.456
79 | GTATCAGA | 0.106
80 | ATCTTCCC | 0.121
81 | ACGCCCTG | -0.16
82 | CTGATTCC | -0.0421
83 | ATATTTCG | 0.269
84 | ACTATCCG | 0.16
85 | TAACGATA | 0.292
86 | AAAATAAC | 0.189
87 | AAATGTTA | 0.149
88 | ATGGAATC | 0.198
89 | AATTTACC | 0.103
90 | AGGAAATG | 0.146
91 | AATTAGCG | 0.161
92 | CAAGGAAA | 0.162
93 | AGAGGTGG | -0.156
94 | AGCAAGCC | -0.126
95 | GACCGGTC | -0.181
96 | ACCAAGCG | -0.0846
97 | AATCTTTC | 0.00719
98 | TCAAAACA | 0.298
99 | CCCTGCCC | -0.376
100 | AAAGTTAC | 0.224

Row | Sequence | PBM E-score
101 | CTGGTCCA | -0.17
102 | TTGGGAAA | 0.294
103 | AGGGGTAC | -0.205
104 | AGCTGACA | -0.103
105 | AGGTAGAC | -0.212
106 | ATGATTCA | 0.127
107 | GGGAAGAA | 0.256
108 | AAAATAAT | 0.319
109 | CTCATCCC | -0.189
110 | GATCAAAA | 0.296
111 | AGTACCGG | -0.182
112 | AATGATTC | 0.306
113 | CACCTATA | 0.0106
114 | ACTTAGCA | 0.00122
115 | CATCTGTA | -0.105
116 | TTGGAAAA | 0.298
117 | AGTAGCAA | 0.152
118 | ATTATATA | 0.297
119 | GTATAAAC | 0.158
120 | CCGCGTGC | -0.231
121 | CTTAATTC | 0.257
122 | GAAGATGC | -0.106
123 | AATTCTCA | 0.204
124 | ACCCAGGG | -0.287
125 | CGGTGAGC | -0.26

Row | Sequence | PBM E-score
126 | GAATAGTA | 0.183
127 | AAAATCAA | 0.221
128 | CGAAGAAC | 0.145
129 | CAAAGTTA | 0.279
130 | GGATCAAA | 0.367
131 | CATATAAA | 0.174
132 | CCTTGGGA | 0.021
133 | TAAGGTCA | 0.028
134 | CTCCATGA | 0.0454
135 | CTGCCCAC | -0.165
136 | CTAATTTC | 0.181
137 | AAACTGCA | 0.146
138 | GGCTGTAA | -0.0501
139 | ATAATTGG | 0.157
140 | CGTATAAA | 0.291
141 | AATCTAGT | 0.214
142 | GAATCACC | 0.136
143 | AACAGTAA | 0.173
144 | ATCTTTGG | 0.0693
145 | AGTAGACT | -0.0063
146 | AAGATTAG | 0.219
147 | CTCCTCGC | -0.257
148 | AGGAAATA | 0.298
149 | ATTCACAA | 0.294
150 | AGTATTAA | 0.295

Row | Sequence | PBM E-score
151 | GAAGCTGA | 0.135
152 | AAACGCGA | 0.0304
153 | ACGTATAC | 0.181
154 | CGGTATGA | 0.0788
155 | AGAATAAC | 0.141
156 | AGATAAAC | 0.216
157 | AAGCAACC | 0.0073
158 | ATCCACAC | -0.00864
159 | GTGTTAGA | 0.0758
160 | CGCTACAA | 0.111
161 | ACGGAATC | 0.113
162 | AGTTGTTG | 0.123
163 | CAATGATA | 0.126
164 | CAGATCGC | -0.164
165 | ACCAATCC | -0.0137
166 | CACAATCG | 0.0764
167 | ATAATTTA | 0.338
168 | AATAACCG | -0.0165
169 | ATAAGGAA | 0.0859
170 | AAACGTTC | 0.0667
171 | GAGAGCTC | -0.197
172 | CAAAAATA | 0.316
173 | AATTTTCC | 0.468
174 | ATTTATCG | 0.0834
